Laboratory results reported in PubChem BioAssay (NCI).
About 83,000 compounds went through this panel and 20% of them were active in at least one assay; those are over-represented in the sample as a whole.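 For each line, cells grew in 96-well plates with the test compound present at a single concentration for 48 hours.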 Active and inactive are the calls of the source. The calls were made as follows: active = growth percent below 10; inactive = the rest.

Experiments:
Test in all cases: NCI-60 one-dose screen, 48 h (100 = growth as untreated, 0 = no growth, -100 = all killed)
HCT-15 colon = settings: 10 µM unless noted
HT29 colon = settings: 10 µM unless noted
SNB-75 CNS = settings: 10 µM unless noted
SNB-19 CNS = settings: 10 µM unless noted
U251 CNS = settings: 10 µM unless noted
PC-3 prostate = settings: 10 µM unless noted
SK-MEL-5 melanoma = settings: 10 µM unless noted
UACC-62 melanoma = settings: 10 µM unless noted
LOX IMVI melanoma = settings: 10 µM unless noted
SK-MEL-28 melanoma = settings: 10 µM unless noted
SK-MEL-2 melanoma = settings: 10 µM unless noted
EKVX NSCLC = settings: 10 µM
SN12C renal = settings: 10 µM unless noted
UO-31 renal = settings: 10 µM unless noted
TK-10 renal = settings: 10 µM unless noted
ACHN renal = settings: 10 µM unless noted
A498 renal = settings: 10 µM unless noted
CCRF-CEM leukemia = settings: 10 µM
MOLT-4 leukemia = settings: 10 µM unless noted
CAKI-1 renal = settings: 10 µM unless noted

Measured: growth

COc1ccc(CN2C(=O)/C(=C\C(=O)c3ccc(OCCN4CCCC4)cc3)c3ccccc32)cc1
inactive: HCT-15 colon 37.3% | SNB-75 CNS 73.2% | SNB-19 CNS 97.1% | U251 CNS 87.3% | PC-3 prostate 84% | SK-MEL-5 melanoma 92.7% | UACC-62 melanoma 88.7% | LOX IMVI melanoma 31.7% | SK-MEL-28 melanoma 103% | SK-MEL-2 melanoma 103% | EKVX NSCLC 96.4% | SN12C renal 49.8% | UO-31 renal 56.5% | TK-10 renal 109% | ACHN renal 69.9% | A498 renal 88.8%
active: HT29 colon 9.12% | CCRF-CEM leukemia 2.08% | MOLT-4 leukemia 5.57%

CCOC(=O)c1ccc2n1CCCc1cnc(NC(C)=O)nc1-2
inactive: HCT-15 colon 107% | HT29 colon 106% | SNB-75 CNS 85.5% | SNB-19 CNS 99.7% | U251 CNS 102% | PC-3 prostate 93.1% | SK-MEL-5 melanoma 100% | UACC-62 melanoma 93.9% | LOX IMVI melanoma 99.7% | SK-MEL-28 melanoma 99.2% | SK-MEL-2 melanoma 102% | EKVX NSCLC 98.5% | SN12C renal 102% | UO-31 renal 89.5% | TK-10 renal 107% | ACHN renal 99.3% | CAKI-1 renal 92.1% | CCRF-CEM leukemia 93.9% | MOLT-4 leukemia 108%

Cc1nnc(-c2cc3c(ccc4ccccc43)oc2=O)c2cn(-c3ccc(Cl)cc3)nc12
inactive: HCT-15 colon 87.4% | HT29 colon 95.4% | SNB-75 CNS 82.4% | SNB-19 CNS 96.4% | U251 CNS 87.1% | PC-3 prostate 88.6% | SK-MEL-5 melanoma 96% | UACC-62 melanoma 90.9% | LOX IMVI melanoma 79.9% | SK-MEL-28 melanoma 118% | SK-MEL-2 melanoma 95.4% | EKVX NSCLC 84% | SN12C renal 99.5% | UO-31 renal 66.2% | TK-10 renal 151% | ACHN renal 97.5% | A498 renal 103% | CCRF-CEM leukemia 74.1% | MOLT-4 leukemia 75.4%

O=C(Nc1cccc(Cn2c(=O)[nH]c3ccc(Oc4ncccn4)cc3c2=O)c1)c1cc(Cl)cc(Cl)c1
inactive: HCT-15 colon 77.3% | HT29 colon 47.4% | SNB-75 CNS 42.6% | SNB-19 CNS 69.4% | U251 CNS 51.1% | PC-3 prostate 64.5% | SK-MEL-5 melanoma 56.8% | UACC-62 melanoma 66.6% | LOX IMVI melanoma 86.3% | SK-MEL-28 melanoma 60.7% | SK-MEL-2 melanoma 55.1% | EKVX NSCLC 72.3% | SN12C renal 59.4% | UO-31 renal 65.6% | TK-10 renal 71.5% | ACHN renal 19.8% | CAKI-1 renal 91% | CCRF-CEM leukemia 77.9% | MOLT-4 leukemia 63.8%

CC(=O)Nc1nc(C)c(C(=O)N/N=C/c2cccs2)s1
inactive: HCT-15 colon 101% | HT29 colon 95% | SNB-75 CNS 72% | SNB-19 CNS 96.8% | U251 CNS 98.6% | PC-3 prostate 101% | SK-MEL-5 melanoma 97.7% | UACC-62 melanoma 80.1% | LOX IMVI melanoma 93.2% | SK-MEL-28 melanoma 95.5% | SK-MEL-2 melanoma 19.3% | EKVX NSCLC 107% | SN12C renal 92.6% | UO-31 renal 79.8% | TK-10 renal 144% | ACHN renal 95.9% | CAKI-1 renal 111% | CCRF-CEM leukemia 84.6% | MOLT-4 leukemia 84.1%

CC[C@H](Nc1ncnc2nc[nH]c12)c1nc2cccc(NCc3ccc(C(=O)NO)o3)c2c(=O)n1-c1ccccc1
inactive: HCT-15 colon 103% | HT29 colon 91.3% | SNB-75 CNS 71.6% | SNB-19 CNS 99.7% | U251 CNS 107% | PC-3 prostate 93.3% | SK-MEL-5 melanoma 101% | UACC-62 melanoma 92.6% | LOX IMVI melanoma 95.4% | SK-MEL-28 melanoma 100% | SK-MEL-2 melanoma 102% | EKVX NSCLC 110% | SN12C renal 95.2% | UO-31 renal 79% | TK-10 renal 84.1% | ACHN renal 97.3% | A498 renal 97% | CCRF-CEM leukemia 88.7% | MOLT-4 leukemia 97.8%

COc1ccc(C2=NN(C(=O)c3cc(-c4ccc(C)cc4)nc4ccccc34)C(c3cc(-c4ccccc4)nn3-c3ccccc3)C2)cc1 (stereo not given)
inactive: HCT-15 colon 82.6% | HT29 colon 105% | SNB-75 CNS 88.3% | SNB-19 CNS 83% | U251 CNS 85.3% | PC-3 prostate 74.7% | SK-MEL-5 melanoma 97.8% | UACC-62 melanoma 83.5% | LOX IMVI melanoma 80.6% | SK-MEL-28 melanoma 93.8% | SK-MEL-2 melanoma 94.9% | EKVX NSCLC 99.6% | SN12C renal 97.7% | UO-31 renal 79.8% | TK-10 renal 113% | ACHN renal 98.6% | A498 renal 91% | CCRF-CEM leukemia 81.5% | MOLT-4 leukemia 84.7%

CCCCCCCCCc1cc[n+](CC(=O)c2ccc([N+](=O)[O-])cc2)cc1
active: HCT-15 colon -18.2% | HT29 colon -52.1% | U251 CNS 8.48% | PC-3 prostate -0.775% | SK-MEL-5 melanoma -77.8% | UACC-62 melanoma -6.32% | LOX IMVI melanoma -77.2% | SK-MEL-2 melanoma -73.9% | SN12C renal -2.2% | MOLT-4 leukemia 1.62%
inactive: SNB-75 CNS 23.9% | SNB-19 CNS 13.8% | SK-MEL-28 melanoma 12.3% | EKVX NSCLC 11.1% | UO-31 renal 35% | TK-10 renal 48.4% | ACHN renal 48.1% | CAKI-1 renal 74.9%

O=C(C(=O)N1CCOCC1)c1ccc(O[C@H]2O[C@H](CO)[C@@H](O)[C@H](O)[C@@H]2O)cc1
inactive: HCT-15 colon 97.4% | HT29 colon 93.4% | SNB-75 CNS 100% | SNB-19 CNS 109% | U251 CNS 104% | PC-3 prostate 88.8% | SK-MEL-5 melanoma 97.4% | UACC-62 melanoma 97.1% | LOX IMVI melanoma 102% | SK-MEL-28 melanoma 117% | SK-MEL-2 melanoma 107% | EKVX NSCLC 116% | SN12C renal 101% | UO-31 renal 91.5% | TK-10 renal 103% | ACHN renal 95% | CAKI-1 renal 100% | CCRF-CEM leukemia 109% | MOLT-4 leukemia 103%

CCS(=O)(=O)N[C@@H]1O[C@H](COC(C)=O)C(OC(C)=O)[C@H](OC(C)=O)C1OC(C)=O (stereo not given in full)
inactive: HCT-15 colon 93.8% | HT29 colon 102% | SNB-75 CNS 93.9% | SNB-19 CNS 115% | U251 CNS 97.7% | PC-3 prostate 102% | SK-MEL-5 melanoma 105% | UACC-62 melanoma 110% | LOX IMVI melanoma 92.8% | SK-MEL-28 melanoma 108% | SK-MEL-2 melanoma 106% | EKVX NSCLC 99.1% | SN12C renal 112% | UO-31 renal 94.6% | TK-10 renal 97.4% | ACHN renal 101% | CAKI-1 renal 94.8% | MOLT-4 leukemia 106%

C=C[C@]1(C)C=C2C(=O)[C@@]3(O)OC[C@@]4(CCCC(C)(C)C43O)C2(O)C(O)C1 (stereo not given in full)
inactive: HCT-15 colon 12.9% | SNB-75 CNS 69.6% | SNB-19 CNS 99.3% | U251 CNS 53.9% | PC-3 prostate 55.2% | SK-MEL-5 melanoma 91.6% | UACC-62 melanoma 86.3% | LOX IMVI melanoma 12.2% | SK-MEL-28 melanoma 47.2% | EKVX NSCLC 91.2% | SN12C renal 93.2% | UO-31 renal 33.8% | CAKI-1 renal 10.8% | MOLT-4 leukemia 78%
active: HT29 colon -68.6% | SK-MEL-2 melanoma -0.387% | TK-10 renal -68.2% | ACHN renal 3.59%

OC(c1ccccc1)(c1ccccc1)C(F)(F)F
inactive: HCT-15 colon 107% | HT29 colon 103% | SNB-75 CNS 111% | SNB-19 CNS 113% | U251 CNS 109% | PC-3 prostate 88.4% | SK-MEL-5 melanoma 109% | UACC-62 melanoma 102% | LOX IMVI melanoma 105% | SK-MEL-28 melanoma 117% | SK-MEL-2 melanoma 97.7% | EKVX NSCLC 102% | SN12C renal 94.9% | UO-31 renal 98.1% | TK-10 renal 95.7% | ACHN renal 94.8% | CAKI-1 renal 97.8% | CCRF-CEM leukemia 84.7% | MOLT-4 leukemia 102%

COc1ccc(-n2nnnc2-c2cn[nH]c2C(F)(F)F)cc1
inactive: HCT-15 colon 110% | HT29 colon 93.1% | SNB-75 CNS 102% | SNB-19 CNS 101% | U251 CNS 94.8% | PC-3 prostate 105% | SK-MEL-5 melanoma 94.4% | UACC-62 melanoma 83.6% | LOX IMVI melanoma 95.6% | SK-MEL-28 melanoma 96.2% | SK-MEL-2 melanoma 92.4% | EKVX NSCLC 90.3% | SN12C renal 104% | UO-31 renal 92.9% | TK-10 renal 113% | ACHN renal 99.3% | CAKI-1 renal 92.5% | CCRF-CEM leukemia 98.3% | MOLT-4 leukemia 79%

N#Cc1c(N)nc(Nc2nc3ccccc3[nH]2)nc1-c1ccc(Cl)cc1
inactive: HCT-15 colon 109% | HT29 colon 95.4% | SNB-75 CNS 95.1% | SNB-19 CNS 107% | U251 CNS 97.6% | PC-3 prostate 94.8% | SK-MEL-5 melanoma 99.9% | UACC-62 melanoma 113% | LOX IMVI melanoma 96.2% | SK-MEL-28 melanoma 115% | SK-MEL-2 melanoma 114% | EKVX NSCLC 109% | SN12C renal 111% | UO-31 renal 82.8% | TK-10 renal 109% | ACHN renal 101% | CAKI-1 renal 86.9% | CCRF-CEM leukemia 95.9% | MOLT-4 leukemia 84.7%

COc1cc([C@@H]2c3cc4c(cc3[C@H](O)[C@H]3COC[C@@H]23)OCO4)cc(OC)c1OC
inactive: HCT-15 colon 59.1% | HT29 colon 79.1% | SNB-75 CNS 58% | SNB-19 CNS 76.9% | U251 CNS 77.4% | PC-3 prostate 63.8% | SK-MEL-5 melanoma 51% | UACC-62 melanoma 42.7% | LOX IMVI melanoma 75.7% | SK-MEL-28 melanoma 69.4% | SK-MEL-2 melanoma 89.3% | EKVX NSCLC 109% | SN12C renal 90.5% | UO-31 renal 53.9% | TK-10 renal 94.4% | ACHN renal 78.2% | CAKI-1 renal 62.3% | MOLT-4 leukemia 76.6%

N#CC1=C(N2CCOCC2)NC2c3ccccc3Sc3ccccc3N2C1=N (stereo not given)
inactive: HCT-15 colon 104% | HT29 colon 104% | SNB-75 CNS 94.1% | SNB-19 CNS 107% | U251 CNS 98.7% | PC-3 prostate 88.8% | SK-MEL-5 melanoma 90.3% | UACC-62 melanoma 87.4% | LOX IMVI melanoma 94.2% | SK-MEL-28 melanoma 93.9% | SK-MEL-2 melanoma 108% | EKVX NSCLC 92.8% | SN12C renal 103% | UO-31 renal 72.9% | TK-10 renal 96.9% | ACHN renal 91.5% | CAKI-1 renal 94% | CCRF-CEM leukemia 82.7% | MOLT-4 leukemia 120%
